The list is not random: actives were taken first. Their share in the collection is about 4.6%.
ADAM10 inh: inhibitors of human ADAM10; O14672; recombinant ADAM10, EDANS/DABCYL FRET peptide cleavage, 3 h; inhibition, % at 7 µM; 0.62% of 370,000 active; AID 720582;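 active means inhibition above a per-campaign cutoff equal to the mean of compounds falling between control-based bounds plus 3 SD, cut at about 20% in these data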;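 further: 0% = DMSO wells while the 100% control is not disclosed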
KLK7 zymogen act: activators of human kallikrein-7 zymogen; purified proKLK7, EDANS-DABCYL substrate fluorescence; 100% is mature enzyme control, 0% vehicle; AID 652039; P49862; 0.9% of 370,000 active; activation, % at 7 µM;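 active means activation above the mean of all tested compounds plus 3 SD, computed per campaign excluding outliers beyond control limits, cut at about 13% in these data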
ADAM17 inh: ADAM17 inhibition, QFRET primary screen | recombinant ADAM17, EDANS/DABCYL FRET peptide cleavage | 0.83% of 370,000 active | inhibition, % at 6.95 µM | P78536 | AID 720648;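 active means inhibition above the mean of compounds lying between control limits plus 3 SD, set per campaign, cut at about 8.5% in these data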;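 further: 0% = DMSO-only wells as the low control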
NR3A LBD binder: NR3A (human) ligand-binding domain modulation. NR3A LBD differential scanning fluorimetry, Tm shift; 0% = protein alone, 100% = glycine-bound protein. Tm shift relative to glycine control, % at 25 µM. 2.5% of 340,000 active. AID 1259313;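 active means melting temperature shift of at least 10% of the positive control shift, at one fixed dose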
FAS TE block: blocks the thioesterase domain of human fatty acid synthase | 0.67% of 360,000 active | recombinant FAS-TE, OMFH fluorogenic substrate, fluorescence endpoint | P49327 | inhibition, % at 15 µM;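 active means compounds whose normalised, plate-corrected inhibition of enzyme fluorescence in the single-dose primary screen is 50% or more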;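 further: 0% = DMSO with enzyme and 100% = substrate without enzyme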
FAS-TE inh conf: confirmation of human fatty acid synthase thioesterase inhibitors | shares compounds with FAS TE block | recombinant FAS-TE, OMFH fluorogenic substrate, fluorescence | inhibition, % at 15 µM | 45% of 2,300 active | AID 624325;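 active means compounds inhibiting the enzyme by at least 50% at 15 µM in any one of the replicates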;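 further: 0% = enzyme with DMSO only and 100% = wells lacking enzyme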
Starred values were filed as active, the others as inactive; · = not tested or not shown.

SMILES	ADAM10 inh	KLK7 zymogen act	ADAM17 inh	NR3A LBD binder	FAS TE block	FAS-TE inh conf
COc1ccc(NC(=O)c2nc[nH]c2C(=O)N[C@H](C)c2ccccc2)cc1	14	0	6	-16	56*	50*
CCN(C[C@H]1N[C@@](Cc2ccccc2)(C(=O)OC)[C@H]2C(=O)N(C)C(=O)[C@@H]12)S(=O)(=O)c1ccc(-c2ccccc2)cc1	7	1	1	1	52*	33
N#Cc1cc(NC2CCCC2)c([N+](=O)[O-])cc1C#N	-13	0	-4	5	54*	22
COc1ccc(-c2csc(/C(C#N)=C\c3ccc(O)c([N+](=O)[O-])c3)n2)cc1OC	1	0	-2	-4	-33	·
COc1ccc(CNC(=O)C2(CC3CC(c4ccccc4)=NO3)CCN(C(=O)C3CCCC3)CC2)cc1 (stereo unspecified)	8	1	0	2	3	·
COc1ccccc1NS(=O)(=O)c1ccc(N/N=C/c2ccccc2OCC(=O)O)c([N+](=O)[O-])c1	-3	0	-2	4	-5	·
COc1ccc(CNC2CCC23CCC(c2ccccc2)CC3)cc1OC (stereo unspecified)	2	·	-1	·	·	·
COc1nc(-c2cccc([N+](=O)[O-])c2)nc2ccccc12	-3	0	-2	2	8	·
Cc1cc(C)cc(NC(=O)N2CCC(c3nc4ccc(Cl)cc4[nH]3)CC2)c1	7	0	2	·	·	·
C=CS(=O)(=O)N(C(=C)C(=O)OC)S(C)(=O)=O	-26	0	2	·	·	·
O=C(Nc1nnc(-c2ccccc2Cl)s1)C1CCN(S(=O)(=O)c2ccc(Cl)cc2)CC1	4	0	1	-2	72*	9
COc1ccc(C(=O)NC(CC(=O)O)c2cc([N+](=O)[O-])ccc2Cl)c(SC)c1 (stereo unspecified)	8	0	3	0	50*	64*
O=C(COc1ccc(S(=O)(=O)N2CCCCC2)cc1)Nc1ccccc1F	-7	0	0	4	52*	55*
CCN(CCNC(=O)[C@H]1C=C(OC)C(=O)C[C@H](c2ccccc2)[C@H]1C)C(C)=O	-5	-1	1	·	·	·
COc1ccc(-c2csc3ncnc(N4CCN(S(=O)(=O)c5cccc(C(F)(F)F)c5)CC4)c23)cc1	5	-1	1	3	50*	8
COc1ccc(S[C@]2(C(=O)N3CCOCC3)CC(=O)N(C(=O)CCc3ccccc3)[C@@H]2c2ccc(OC)cc2)cc1	15	1	7	·	·	·
O=[N+]([O-])c1cccc(-c2ccc(SCc3cccnc3)nn2)c1	14	0	-3	0	53*	58*
CCc1ccc(C(=O)COC(=O)c2cc([N+](=O)[O-])ccc2N2CCOCC2)cc1	2	-1	4	0	80*	80*
Cc1cc(C)cc(N(CC(=O)N2CCn3c2nc2ccccc23)S(=O)(=O)c2c(C)noc2C)c1	8	-1	-3	-8	65*	28
Cc1ccc(S(=O)(=O)N2CCN(c3ncnc4scc(-c5ccccc5)c34)CC2)cc1	-10	-1	-1	-2	52*	15
CC1(C)CC2CC(C)(CN2S(=O)(=O)c2ccc(C(=O)Nc3ccc(S(=O)(=O)N4CCOCC4)cc3)cc2)C1 (stereo unspecified)	8	-1	8	6	58*	25
O=C(Nc1nnc(-c2ccc(F)cc2)o1)c1cccc([N+](=O)[O-])c1	4	0	3	-16	56*	54*
O=C1CCCN1CCCNc1nc2c(S(=O)(=O)c3ccc(Br)cc3)nnn2c2ccccc12	-2	0	-1	-5	57*	29
CC(C)C[C@H]1C(=O)N2CCC[C@H]2[C@]2(O)O[C@](NC(=O)C3C=C4c5cccc6[nH]c(Br)c(c56)C[C@H]4N(C)C3)(C(C)C)C(=O)N12 (stereo partly specified)	-48	1	-15	-8	52*	25
COc1cc(OC)c(N(C)S(=O)(=O)c2cccc(C(=O)OCC(=O)N(C)C3CCCCC3)c2)cc1Cl	-1	0	-3	3	66*	11
SMILES	ADAM10 inh	KLK7 zymogen act	ADAM17 inh	NR3A LBD binder	FAS TE block	FAS-TE inh conf
O=C(CCl)NC1CCCCN(Cc2ccc(OC(F)(F)F)cc2)C1=O (stereo unspecified)	-5	0	-3	·	·	·
CCCC1CCC2(CCC(=O)N2CCSc2ccccc2)CC1 (stereo unspecified)	6	1	3	·	·	·
CCCC(=O)OCCNc1cc(Sc2nc3ccccc3[nH]2)c2nonc2c1[N+](=O)[O-]	4	0	3	-4	75*	78*
CC(C)(C)c1ccc(-c2nnc(SCC(=O)c3ccc([N+](=O)[O-])cc3)n2-c2ccc(Cl)cc2)cc1	6	1	2	·	·	·
COC(=O)C1CN(Cc2ccc(Cl)cc2)CCS(=O)(=O)N1Cc1cn(Cc2ccc(C)cc2)nn1 (stereo unspecified)	10	1	4	·	·	·
Cc1ccc(S(=O)(=O)Nc2ccc3c(c2)C(=O)N([C@H](C)CO)C[C@H](C)[C@@H](CN(C)Cc2ccc(-c4ccccc4)cc2)O3)cc1	·	·	·	-2	81*	29
CCOC(=O)C1=C(C)Nc2sc(C(=O)c3ccc(C)cc3)c(N)c2C1c1ccc(C(=O)OC)cc1 (stereo unspecified)	-1	-4	0	6	67*	15
Cc1ccc(Cl)cc1N1CCN(S(=O)(=O)c2ccc3c(c2)oc(=O)n3C)CC1	-2	0	2	0	52*	7
CCNC(=O)CCc1nc(-c2ccc(C(C)C)cc2)no1	-5	·	-4	·	·	·
CNC(C)C(=O)NC(C(=O)N1CCCC1C(=O)Nc1cccc2ncccc12)C(C)C (stereo unspecified)	-1	·	-4	·	·	·
Cc1ccc2cc3cc(C(=O)N4CCCCC4C)oc3nc2c1 (stereo unspecified)	-33	0	-14	0	84*	61*
CC(C)(C)OC(=O)NCc1ccc(CNC(=O)c2[nH]cnc2C(=O)NCC(=O)OCc2ccccc2)cc1	11	0	5	-10	66*	76*
Cc1ccc([N+](=O)[O-])cc1NC(=O)CCSc1ccc(Cl)cc1	20	1	7	1	66*	62*
COc1ccc(C(=O)Nn2c(SCc3cccc([N+](=O)[O-])c3)nc3ccccc3c2=O)cc1	9	0	2	17*	59*	51*
Nc1cc(=O)[nH]c(SCC(=O)Nc2ccc([N+](=O)[O-])cc2)n1	-2	0	-5	-1	7	·
C=CCNc1nc(-c2ccc(O)c(C(N)=O)c2)cs1	-26	0	-2	-14	-6	·
O=S(=O)(c1ccccc1)c1nnn2c1nc(NC1CCN(Cc3ccccc3)CC1)c1cc(Cl)ccc12	-19	-1	-6	7	80*	6
Cc1cc(C(=O)COC(=O)CC(NC(N)=O)c2ccc(Cl)cc2)c(C)n1C (stereo unspecified)	-6	1	-1	0	-1	·
CC(=O)Nc1ccc(/C=N/OCC(=O)Nc2ccc(C)cc2)cc1	-5	-1	-5	-5	-13	·
CN(C)Cc1c(C(=O)N/N=C/c2ccoc2)nnn1-c1nonc1N	7	0	1	5	-6	·

Screens as filed in PubChem.
